From PubChem BioAssay
Calls of active or inactive are those of the source.

Columns and labels:
Albumin (Bos taurus) = Albumin (Bos taurus) (UniProt P02769); experiment: bovine serum albumin binders on microarray, profiling panel, artefact control for SMM control protein annotation, biochemical, small-molecule microarray, Alexa647 label, 635/667 nm fluorescence (AID 1118); conditions: BSA-A647 binding, fluorescence 635 nm, higher = more signal;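 note: score merges 667 nm emission intensity and signal-to-noise per printed compound spot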
Sequence of Albumin (Bos taurus) (P02769 whole entry, looked up): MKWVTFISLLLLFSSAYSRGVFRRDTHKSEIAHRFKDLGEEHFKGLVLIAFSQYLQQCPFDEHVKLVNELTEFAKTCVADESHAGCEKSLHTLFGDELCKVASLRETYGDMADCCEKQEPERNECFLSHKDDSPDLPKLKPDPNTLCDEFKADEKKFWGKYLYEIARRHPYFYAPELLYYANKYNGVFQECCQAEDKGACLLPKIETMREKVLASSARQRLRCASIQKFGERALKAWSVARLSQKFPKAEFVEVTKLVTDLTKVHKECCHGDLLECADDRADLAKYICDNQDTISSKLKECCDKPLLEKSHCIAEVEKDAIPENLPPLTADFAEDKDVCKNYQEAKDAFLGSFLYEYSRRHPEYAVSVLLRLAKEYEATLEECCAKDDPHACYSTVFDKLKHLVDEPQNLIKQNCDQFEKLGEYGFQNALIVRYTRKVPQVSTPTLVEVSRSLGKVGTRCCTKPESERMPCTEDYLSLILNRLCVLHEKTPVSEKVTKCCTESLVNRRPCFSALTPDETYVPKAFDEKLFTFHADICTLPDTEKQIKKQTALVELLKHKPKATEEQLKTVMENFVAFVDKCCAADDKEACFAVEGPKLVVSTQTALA

[1] = small-molecule microarray binders of probe aXIP, primary screen, biochemical, NeuroSMM set, 635/667 nm fluorescence (AID 1119); conditions: higher = more signal, called active from +8 up or from −8 down;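 note: probe is the protein aXip251-270 applied at 1 µg/mL to compound-printed slides; binding of probe to printed compounds measured as 667 nm fluorescence plus signal to noise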
[2] = small-molecule binders of probe aNOTCH3, primary screen, biochemical, small-molecule microarray, 635/667 nm fluorescence (AID 1120); conditions: higher = more signal;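 note: probe is a biotin-tagged antibody raised against NOTCH3 rather than NOTCH3 protein; score merges spot fluorescence near 667 nm with spot signal to noise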
[3] = small-molecule binders of probe aNOTCH2, primary screen, biochemical, small-molecule microarray, 635/667 nm fluorescence (AID 1121); conditions: higher = more signal;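 note: score merges feature fluorescence read at 667 nm with its signal to noise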
[4] = target: Carbonic anhydrase 2 (Homo sapiens) (UniProt P00918); experiment: CAII small-molecule binders, profiling panel, biochemical, small-molecule microarray, Alexa647-labelled CAII (AID 1122); conditions: CAII-A647 binding fluorescence, higher = more signal
[5] = COS7 lysate on small-molecule microarray, probe aHis, 635 nm (AID 1123); conditions: COS7 cell lysate, fluorescence, higher = more signal;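 note: z-score combines 667nm fluorescence intensity with signal-to-noise per printed compound spot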
[6] = compound binding in COS7 lysate, probe aLAP1, primary screen, cell lysate, small-molecule microarray (AID 1124); conditions: probe aLAP1, fluorescence, higher = more signal;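 note: lysate comes from COS7 cells expressing LAP1 and is applied at 0.3 µg/mL; score merges spot fluorescence near 667 nm with signal-to-noise over triplicate slides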
Sam68 (KHDRBS1) = experiment: Sam68 small-molecule binders, primary screen, biochemical, small-molecule microarray, 635 nm fluorescence (AID 1125); conditions: small-molecule microarray binding, higher = more signal;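 note: score merges 667 nm channel intensity with signal to noise over triplicate slides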
[7] = system: Chordin-like protein 2 (CHRDL2); experiment: CHRDL2 small-molecule binders, primary screen, biochemical, small-molecule microarray, 635 nm fluorescence (AID 1126); conditions: small-molecule microarray binding, fluorescence 635 nm; higher = more signal;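 note: printed compound slides probed with Chrdl2 protein at 4 µg/mL for 1 h at 4 C; score merges 667 nm emission intensity with signal to noise over three replicate slides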
[8] = target: Concanavalin-A (Canavalia ensiformis) (UniProt P02866); experiment: ConA small-molecule binders, primary screen, artefact control for SMM control protein annotation, biochemical, small-molecule microarray, Alexa647 label, 635 nm (AID 1127); conditions: ConA-A647 binding fluorescence, higher = more signal;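 note: z combines 667 nm emission intensity with signal-to-noise across three replicate slides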
Sequence of Concanavalin-A (Canavalia ensiformis) (P02866 whole entry, looked up): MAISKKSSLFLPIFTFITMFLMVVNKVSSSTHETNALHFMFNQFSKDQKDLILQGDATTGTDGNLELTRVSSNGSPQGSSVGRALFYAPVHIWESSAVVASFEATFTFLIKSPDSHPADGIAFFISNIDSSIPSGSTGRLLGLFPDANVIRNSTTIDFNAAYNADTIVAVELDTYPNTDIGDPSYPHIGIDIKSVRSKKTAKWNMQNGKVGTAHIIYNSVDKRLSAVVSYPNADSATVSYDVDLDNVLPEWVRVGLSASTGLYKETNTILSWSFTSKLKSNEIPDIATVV

| SMILES | composite z-score (Albumin (Bos taurus)) | composite Z-score [1] | composite z-score [2] | composite z-score [3] | composite z-score [4] | composite z-score [5] | composite z-score [6] | composite z-score (Sam68 (KHDRBS1)) | composite z-score [7] | composite z-score [8] |
| --- | --- | --- | --- | --- | --- | --- | --- | --- | --- | --- |
| COc1cccc([C@H]2Oc3ccc(OC)cc3C(=NO[C@H](C)c3cn([C@@H]4COC[C@H]4O)nn3)[C@@H]2O)c1 | -0.224 | -0.0239 (inactive) | -0.279 | -0.179 | 0.377 | -0.162 | -0.358 | -0.523 | -0.353 | 0.472 |
| O=C1[C@H]2[C@H]3[C@H](O)[C@H](O)CC(=NO[C@@H]4O[C@H](CO)[C@@H](O)[C@H](O)[C@H]4O)[C@@H]3CC[C@H]2C(=O)N1Cc1ccc2c(c1)OCO2 | -0.037 | 0.484 (inactive) | -0.004 | -0.18 | 0.376 | 0.542 | -0.211 | 0.907 | 0.538 | 0.211 |
| CN1C(=O)C2C=CC(C(O)c3ccc(I)cc3)N(NC(=O)OC(C)(C)C)C2C1=O (stereo not given) | 0.825 | -0.252 (inactive) | 0.435 | 0.17 | 0.719 | 2.18 | 0.555 | 1.31 | -0.294 | 0.898 |
| COCCOC(=O)N1C(=O)[C@@]2(c3ccccc31)[C@H](C(N)=O)[C@H]1C(=O)O[C@H](c3ccccc3)[C@H](c3ccccc3)N1[C@@H]2c1ccccc1OCCO | 0.834 | 0.839 (inactive) | 0.198 | 0.0959 | 0.749 | 2.02 | 1.06 | 1.3 | 0.522 | 1.15 |
| CC(C)[C@@H](OCc1ccccc1)[C@H](C)C=NO[C@H](C)c1cn([C@H](CO)Cc2ccccc2)nn1 | 0.0792 | 0.0599 (inactive) | -0.0362 | -0.163 | 0.0227 | 0.544 | 0.294 | 1.01 | 0.779 | 0.392 |
| CC(C)(C)N1C(=O)[C@H]2[C@H]3[C@H](O)[C@H](O)CC(=NO[C@@H]4O[C@H](CO)[C@@H](O)[C@H](O)[C@H]4O)[C@@H]3CC[C@H]2C1=O | -0.524 | 0.406 (inactive) | -0.059 | -0.154 | 0.361 | 0.741 | 0.649 | 1.24 | 1.07 | 0.0237 |
| CC[C@@H](c1ccccc1)n1c(=O)n2n(c1=O)[C@H]1[C@H](O)[C@@H]3O[C@@H]3C(=NOCC=C(C)CCC=C(C)C)[C@H]1CC2 | -0.258 | -0.183 (inactive) | 0.192 | -0.084 | 0.406 | 0.689 | -0.194 | 1.29 | 0.552 | 0.548 |
| CCOC(=O)[C@H](Cc1ccccc1)NC(=O)CCC1CC(OC(=O)NCCc2ccc(F)cc2)CC2(CCCC(COC(=O)NCC(c3ccccc3)c3ccccc3)O2)O1 (stereo not given in full) | 0.641 | 0.066 (inactive) | -0.0893 | -0.037 | 0.16 | 1.04 | 0.0435 | 1.32 | 0.227 | 0.992 |
| COC(=O)[C@@H]1CC[C@H](C)[C@@H](c2ccc(C)cc2)N1C(=O)c1ccc(C=NOC[C@@H](O)COCc2ccco2)cc1 | -0.188 | -0.93 (inactive) | -0.0077 | -0.195 | -0.746 | -1.31 | 0.171 | -1.9 | -0.177 | -3.62 |
| CCCNC(=O)OC[C@H]1O[C@H](CCON=C[C@@H](OC)[C@H](C)C=CCC(=O)OC)C=C[C@@H]1Oc1ccc(OC)cc1 | -1.05 | -0.431 (inactive) | 0.142 | -0.192 | 0.0769 | 0.438 | 0.325 | 0.693 | 1.16 | -1.26 |
| C=C(COC)/C(=C/C[C@H](OC(=O)c1ccncc1)c1ccc(CO)o1)c1cc(C(=O)OC)ccc1OC | 0.439 | 0.515 (inactive) | 0.0222 | -0.0255 | 0.554 | 1.17 | 0.347 | 1.15 | 0.79 | 0.889 |
| CO[C@@H]1COC(=O)CC=C[C@@H](C)[C@H](OC)COC(=O)[C@H](COCc2ccccc2)NC(=O)CC=C[C@H]1C | -1.39 | 0.0898 (inactive) | -0.0584 | -0.197 | -0.654 | -0.925 | -0.23 | -0.978 | 1.22 | -3.99 |
| N#Cc1ccc(NN2C(C(O)c3cccc4ccccc34)C=CC3C(=O)N(c4ccccc4)C(=O)C32)cc1 (stereo not given) | 0.595 | 0.544 (inactive) | 0.479 | 0.0687 | 0.696 | 2.82 | 0.599 | 1.31 | -0.0989 | 0.926 |
